# Shown are actives, neighbours in structure and some others; about 5.6% of the full set was active somewhere.
# VP16 counter – Gal4-VP16 reporter inhibition counter-screen | Drosophila S2 Gal4-VP16 UAS-luciferase, luminescence, 20 h | Potency, µM (highest dose often 53.6 µM), inactives show at the highest dose activity, negative = inhibition, hits mostly inhibitors | 3.5% of 310,000 active;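 further: Gal4-VP16 expression switched on by copper sulfate through the metallothionein promoter; potency means the concentration at half of the fitted maximal effect; nearly all actives have a fitted effect of over 50% in size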
# CtBP-E1A inh – inhibitors of CtBP/E1A interaction; activity change, % (no concentration beside the values); AlphaScreen GST-E1A/His-CtBP binding, 1536-well; active compounds read low; 0.49% of 340,000 active; in the data active means activity change below about -65%; inconclusive means mostly about -30% to -63%
#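 AlphaScreen with 125 nM GST-E1A and 125 nM His-CtBP (5X stocks) in Tris pH 8.0, 300 mM NaCl, BSA, Tween 20, TCEP. Compounds preincubated 2 h at 37 deg C, then glutathione donor/nickel acceptor beads added for 1 h at 37 deg C in dark.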
# PKM2 activator – PKM2 (human) enzyme activation; P14618; purified PKM2, Kinase-Glo ATP luminescence, activation; response scale: 0% is enzyme alone, no compound; Potency, µM (top dose mostly 57.5 µM), without a hit: at the highest dose activation, usual class: activators; 0.34% of 260,000 active; further: potency means the concentration at half of the fitted maximal effect; nearly all actives have a fitted effect of over 55% in size
#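 ATP formation by purified human PK-M2, quantified via coupled luciferase luminescence after 1 h at room temperature with 0.1 mM ADP and 0.5 mM PEP final.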
# Six1-Eya2 blk – inhibitors of human Six1/Eya2 interaction | Q15475+O00167 | AlphaScreen GST-Six1/His-Eya2 binding, biochemical; active compounds read low | activity change, % (no concentration beside the values) | 0.56% of 360,000 active; in the data active means activity change below about -65%; inconclusive means mostly about -30% to -63%
#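 Six1/Eya2 binding was read as AlphaScreen signal after compounds were pinned into GST-Six1 plus His-tagged Eya2 (5X stock 250/500 nM) in pH 8.0 Tris/NaCl/TCEP buffer, beads added, then incubated 1 h, 37 C, dark.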
# RORgamma inh – inhibitors of mouse ROR gamma transcriptional activity | Drosophila S2 Gal4-RORgamma UAS-luciferase reporter, 20 h | Potency, µM (highest dose often 53.6 µM), for inactives: top-dose activity change, negative = inhibition, most hits filed as inhibitors | 5.4% of 310,000 active | AID 2551; further: potency means the concentration at half of the fitted maximal effect; nearly all actives have a fitted effect of over 60% in size
#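 Stable Schneider cell line, Gal4 DNA-binding domain fused to ROR gamma, UAS-luciferase. Cmpd 1 hr RT → CuSO4 700 uM final → 20 hr RT → luciferase reagent 10 min → luminescence.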
# The depositor's hits bear a star; ? = inconclusive; . = not tested or not shown; [ ] = another dose, or the depositor's remark. Unless noted, the call rests on the fitted dose curve; in most records, active means well fitted curve in the direction sought with a large enough effect; inconclusive means small, poorly fitted or top-dose-only effect, or another doubt; inactive means no such curve, though single readings can be large; an effect the other way counts as inactive or inconclusive. On the % scale 0 is the no-effect control and ±100 the full control effect.
SMILES,VP16 counter,CtBP-E1A inh,PKM2 activator,Six1-Eya2 blk,RORgamma inh
O=C(CN1C2=NCCN2c2ccccc21)C12CC3CC(CC(C3)C1)C2,-28%,-1,6%,-4,16µM*
O=C(O)CCSCC(=O)c1ccc2c(c1)OCCO2,3.5µM*,-3,10%,18,2µM*
O=C(/C=C/c1ccc([N+](=O)[O-])cc1)OCC(=O)N1CCOCC1,.,-25,.,5,.
COc1cc(NC(=S)NCCO)c(OC)cc1Cl,2%,-3,-5%,5,12%
CC1(C)Cc2c(sc3[nH]c(=S)n(Cc4ccccc4)c(=O)c23)CO1,0.89µM*,8,8%,1,8%
O=C(CSCC(=O)NN=Cc1ccccc1O)NN=Cc1ccccc1O,.,-4,.,-83*,.
O=c1[nH]c(Cc2ccccc2)nc2scc(-c3ccccc3)c12,9%,5,0%,4,?
C/C(=N\NC(=O)c1cccs1)C(C)(C)C,?,-12,-4%,-12,13µM*
O=c1[nH][nH]cc1C=NCc1cccc(C(F)(F)F)c1,6%,.,-1%,-3,-9%
Cc1ccc(C(=O)N/N=C\c2cccn2C)cn1,?,-4,1%,-3,11µM*
CCOC(=O)C1=C(C)Nc2ncnn2C1c1c[nH]c2ccccc12 (stereo not drawn),0%,4,-5%,0,10µM*
Cc1[nH]c2ccccc2c1C(=O)/C=C/c1ccccc1Cl,13%,-15,9%,-6,-35%[10 µM]
NC(=S)N/N=C1\CCOc2ccc(Cl)cc21,8.9µM*,.,1%,8,3.2µM*
CNC(=O)CS(=O)CC(=O)Nc1cc(OCCOC)c(Cl)cc1Cl (stereo not drawn),6%,5,-1%,5,1%
CC(=O)N1CCC2(CC1)C/C(=N\NC(=S)Nc1ccccc1F)c1cc(O)ccc1O2,-5%,-12,2%,-13,13µM*
Cc1ccc(-c2cc(C(=O)N/N=C/c3c(C)nn(-c4ccccc4)c3C)[nH]n2)cc1,-9%,.,-4%,.,?
O=C(NC1CCCCCCC1)c1cc(COc2ccc3ncccc3c2)on1,4µM*,-4,-3%,-5,?
C=CCNC(=S)Nc1ccc(C)cc1[N+](=O)[O-],4%,6,-7%,-7,?
CC1CCN(C2=C(NS(=O)(=O)c3ccc(Br)cc3)C(=O)c3ccccc3C2=O)CC1,?,.,-1%[0.46 µM],-84*,-38%
COc1ccc(C2=Nn3c(nnc3-c3ccco3)SC2)cc1,-5%,-80*,-10%,-66*,24%
COc1ccc(C(=O)NCCN2C(=O)S/C(=C\c3cccnc3)C2=O)c(OC)c1OC,?,-2,?,-5,-21%
Cc1cccc(-c2n[nH]c(=S)n2/N=C/c2cccs2)c1,10µM*,.,20%,-11,5µM*
Cc1cc(C(=O)N/N=C/c2c(C)[nH]n(-c3ccccc3)c2=O)n[nH]1,?,-94*,-2%,-91*,10µM*
CC(=O)NC(CC(=O)Nc1nc(-c2ccc(N(C)S(C)(=O)=O)cc2)cs1)c1ccccc1 (stereo not drawn),11µM*,9,2%,-9,4%
O=C(COC(=O)c1ccc([N+](=O)[O-])s1)Nc1ccccc1,-5%,-4,4%,-8,-6%
SMILES,VP16 counter,CtBP-E1A inh,PKM2 activator,Six1-Eya2 blk,RORgamma inh
CCN1C=CC(=C2C(=O)c3ccccc3C2=O)C=C1,0.32µM*,-8,-35%,-8,?
N=c1c(C(=O)NCc2ccco2)cc2c(=O)n3ccccc3nc2n1CCc1ccccc1,-7%,-67*,0%,-78*,31%
O=C(Nc1ccccn1)c1ccc2ccccc2n1,?,7,6%,3,10µM*
Cc1ccccc1C(=O)Nc1ccc(C(=O)N/N=C/c2ccncc2)cc1,7%,1,0%,-18,-3%
COc1ccc(CN(CC(=O)NCc2ccc(F)cc2)C(=O)CCC(=O)Nc2ccccn2)cc1,18%,-2,0%,-8,11%
COc1ccc2nc(/N=C/c3c(C)[nH]n(-c4ccc(C)cc4)c3=O)sc2c1,-8%,?,-69%,-76*,-71%
CCC(=O)c1cc(F)c(N2CCN(C(=O)Cc3ccccc3)CC2)cc1C,13µM*,-1,0%,11,11%
COc1cc(SC)ccc1C(=O)Nc1cccc(C)n1,0%,-10,1%,1,-36%
C/C(=N\OC(=O)c1ccc(Br)cc1)c1ccccn1,-11%,0,0%,0,-8%
CCOC(=O)c1nc2c(ccc3ccccc32)cc1C,5%,29,-1%,33,0%
Brc1csc(/C=N/Nc2nc3ccccc3s2)c1,1.3µM*,-7,-16%,-12,0.56µM*
O=C(NCCCN1CCOCC1)C(=O)N/N=C/c1ccccc1O,-2%,?,-2%,-75*,?
COc1ccc(Cc2nnc(N/N=C/c3ccc(C)o3)[nH]c2=O)cc1,-26%,?,13%,?,11µM*
CC(C)(C)c1ccc(-c2nnc(SC3CCOC3=O)n2Cc2ccccc2)cc1 (stereo not drawn),?,12,3%,-5,16µM*
CC(C)c1ccc(C(N)=S)cc1,18µM*,.,-2%,-8,4µM*
N=c1ccn2c(n1)OCC1C2O[C@@H](O)[C@H]1O (stereo partly drawn),-17%,.,.,.,-4%
CC(=O)N1CCN(C(=O)CNC(=O)c2cccs2)CC1,.,0,.,9,.
COc1cccc(CNC(=O)N[C@@H](C)C(=O)O)c1,1%,10,-4%,11,29%
CCOc1ccc(-c2nc(=S)[nH][nH]2)cc1,22µM*,5,2%,7,5µM*
CCS(=O)(=O)N1CCC(C(=O)Oc2ccc(Cl)cc2)CC1,0%,2,-2%,?,-13%
CCOc1ccc2nc(NC(=O)C(NS(=O)(=O)c3cccc4nsnc34)C(C)C)sc2c1 (stereo not drawn),?,2,-26%,-14,16µM*
COC(=O)c1cc(=O)n(CCc2ccc(OC)cc2)c(=Nc2ccc(F)c(Cl)c2)s1,3%,-5,-3%,0,8%
COc1ccc(C(=O)CNc2ccccc2C#N)cc1,-4%,7,.,7,-1%
Cc1ccc(Nc2c(-c3ccco3)nc3ccccn23)cc1,-6%,-5,23%,-6,-1%
CCc1ccc(-c2nc(CSCC(=O)N3CCN(c4ncccn4)CC3)c(C)o2)cc1,16µM*,0,-10%,1,16µM*
O=[N+]([O-])c1cccc(NC(=S)Nc2nc(-c3ccc(Cl)cc3Cl)cs2)c1,3.2µM*,.,-8%,.,2µM*

# From PubChem
